# According to article PMC7862700, “An all-to-all approach to the identification of sequence-specific readers for epigenetic DNA modifications on cytosine”:
# Tests used:
# Assay in all cases: DAPPL (digital affinity profiling via proximity ligation, sequencing); 10 mM Tris-HCl pH 7.5, 50 mM NaCl, 1 mM DTT, 4% glycerol, room temperature, 30 min; GST-TFs on glutathione beads, 16-mer random dsDNA library, 0.1% formaldehyde crosslink after washing; high values mean tight binding
# [1] = target: T1, FEV (Homo sapiens, UniProt Q99581 1-238); settings: protein: recombinant; tags: N-terminal GST; dsDNA, one strand shown
# T1 sequence: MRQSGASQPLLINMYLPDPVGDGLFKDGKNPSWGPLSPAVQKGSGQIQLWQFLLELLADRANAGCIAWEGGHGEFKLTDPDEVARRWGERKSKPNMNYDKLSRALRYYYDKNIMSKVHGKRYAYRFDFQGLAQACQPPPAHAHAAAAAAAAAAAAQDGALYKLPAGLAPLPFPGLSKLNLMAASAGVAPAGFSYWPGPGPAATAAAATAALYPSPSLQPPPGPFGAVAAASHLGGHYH
# Summary of the method: (§1)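 Sequencing on an Illumina NextSeq500 followed washing, crosslinking with 0.1% formaldehyde, proximity ligation (BsaI/T4 ligase, 1 h, 37 °C) and PCR amplification of pools that had been incubated for 30 min at room temperature with 200 nmole of a random double-stranded 16-mer DNA library in Tris/NaCl/DTT/glycerol buffer. Each pool held DNA-barcoded human transcription factors, expressed in yeast as GST fusions and captured on glutathione beads, plus a tag-only sample. Binding signal is a hexamer's read frequency for a factor divided by its frequency in the tag-only sample.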
# [2] = target: ETV5 (Homo sapiens, UniProt P41161 1-510); settings: protein: recombinant; tags: N-terminal GST; dsDNA, one strand shown
# ETV5, sequence (P41161 whole entry): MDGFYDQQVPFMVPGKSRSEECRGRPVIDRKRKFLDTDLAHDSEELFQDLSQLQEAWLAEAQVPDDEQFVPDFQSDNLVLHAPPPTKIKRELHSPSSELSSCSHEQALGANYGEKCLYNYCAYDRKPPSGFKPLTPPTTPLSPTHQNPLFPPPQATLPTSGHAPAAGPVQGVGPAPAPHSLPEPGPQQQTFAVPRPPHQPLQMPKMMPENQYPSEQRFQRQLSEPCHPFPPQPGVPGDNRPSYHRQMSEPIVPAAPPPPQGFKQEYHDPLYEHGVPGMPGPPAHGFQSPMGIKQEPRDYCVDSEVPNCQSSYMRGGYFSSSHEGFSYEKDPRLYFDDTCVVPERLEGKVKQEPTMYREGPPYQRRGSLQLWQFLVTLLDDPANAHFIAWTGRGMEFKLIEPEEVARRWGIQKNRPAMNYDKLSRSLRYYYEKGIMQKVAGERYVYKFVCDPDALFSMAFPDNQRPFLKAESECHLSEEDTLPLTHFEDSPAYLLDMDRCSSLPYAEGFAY
# Summary of the method: as §1
# [3] = target: HSF1 (Homo sapiens, UniProt Q00613 1-529); settings: protein: recombinant; tags: N-terminal GST; chain copies: 3; dsDNA, one strand shown
# HSF1, sequence (Q00613 whole entry): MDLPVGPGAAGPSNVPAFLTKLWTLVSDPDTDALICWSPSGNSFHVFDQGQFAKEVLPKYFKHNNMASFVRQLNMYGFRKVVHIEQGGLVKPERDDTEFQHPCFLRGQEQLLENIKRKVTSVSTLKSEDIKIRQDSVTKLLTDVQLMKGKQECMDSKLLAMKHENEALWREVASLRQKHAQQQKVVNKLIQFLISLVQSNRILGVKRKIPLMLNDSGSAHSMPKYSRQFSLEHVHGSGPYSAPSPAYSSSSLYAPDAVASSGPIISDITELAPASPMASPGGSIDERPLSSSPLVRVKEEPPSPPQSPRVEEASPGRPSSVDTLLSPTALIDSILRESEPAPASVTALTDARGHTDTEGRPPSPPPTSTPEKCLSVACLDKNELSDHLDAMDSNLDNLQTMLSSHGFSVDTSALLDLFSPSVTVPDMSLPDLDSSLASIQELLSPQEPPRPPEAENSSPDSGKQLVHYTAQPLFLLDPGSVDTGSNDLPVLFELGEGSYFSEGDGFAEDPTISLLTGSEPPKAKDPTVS
# Summary of the method: as §1
# [4] = target: T2, SPIC (Homo sapiens, UniProt Q8N5J4 1-248); settings: protein: recombinant; tags: N-terminal GST; dsDNA, one strand shown
# T2 sequence: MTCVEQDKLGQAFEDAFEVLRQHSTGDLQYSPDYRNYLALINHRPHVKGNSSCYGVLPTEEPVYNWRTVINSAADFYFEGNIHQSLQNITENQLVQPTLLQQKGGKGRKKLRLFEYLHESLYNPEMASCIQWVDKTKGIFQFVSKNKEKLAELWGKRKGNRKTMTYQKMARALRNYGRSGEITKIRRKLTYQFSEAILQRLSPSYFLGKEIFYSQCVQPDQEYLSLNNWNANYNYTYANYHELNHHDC
# Summary of the method: as §1
# [5] = target: ELF4 (Homo sapiens, UniProt Q99607 1-663); settings: protein: recombinant; tags: N-terminal GST; dsDNA, one strand shown
# ELF4, sequence (Q99607 whole entry): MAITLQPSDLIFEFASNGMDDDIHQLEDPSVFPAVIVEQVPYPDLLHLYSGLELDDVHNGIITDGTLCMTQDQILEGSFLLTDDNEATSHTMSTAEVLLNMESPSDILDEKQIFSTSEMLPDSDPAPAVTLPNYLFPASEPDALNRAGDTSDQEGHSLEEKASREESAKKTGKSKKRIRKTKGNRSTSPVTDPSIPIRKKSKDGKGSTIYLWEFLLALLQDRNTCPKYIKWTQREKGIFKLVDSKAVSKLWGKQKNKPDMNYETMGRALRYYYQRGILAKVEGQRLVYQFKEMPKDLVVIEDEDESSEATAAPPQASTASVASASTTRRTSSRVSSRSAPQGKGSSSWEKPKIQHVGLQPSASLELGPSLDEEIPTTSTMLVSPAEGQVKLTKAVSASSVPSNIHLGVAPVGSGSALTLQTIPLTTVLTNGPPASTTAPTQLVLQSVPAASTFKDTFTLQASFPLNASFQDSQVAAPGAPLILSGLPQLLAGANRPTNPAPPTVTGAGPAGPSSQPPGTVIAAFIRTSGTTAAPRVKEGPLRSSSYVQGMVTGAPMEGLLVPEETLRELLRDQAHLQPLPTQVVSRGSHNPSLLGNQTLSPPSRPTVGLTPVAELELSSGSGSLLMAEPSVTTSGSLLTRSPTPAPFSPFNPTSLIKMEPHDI
# Summary of the method: as §1
# [6] = target: T3, ELK4 (Homo sapiens, UniProt P28324-2 1-405); settings: protein: recombinant; tags: N-terminal GST; dsDNA, one strand shown
# T3 sequence: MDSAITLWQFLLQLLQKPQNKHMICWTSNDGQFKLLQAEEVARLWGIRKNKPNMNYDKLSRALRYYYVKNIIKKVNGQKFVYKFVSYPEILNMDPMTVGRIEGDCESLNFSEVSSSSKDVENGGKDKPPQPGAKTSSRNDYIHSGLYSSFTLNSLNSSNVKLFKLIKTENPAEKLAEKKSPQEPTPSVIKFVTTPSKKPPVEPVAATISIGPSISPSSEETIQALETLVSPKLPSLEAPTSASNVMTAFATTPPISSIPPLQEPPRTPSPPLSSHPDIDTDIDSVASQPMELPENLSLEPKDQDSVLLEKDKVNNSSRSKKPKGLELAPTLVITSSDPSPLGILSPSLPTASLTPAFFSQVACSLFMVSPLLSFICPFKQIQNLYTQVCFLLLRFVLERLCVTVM
# Summary of the method: as §1
# [7] = target: T4, ETV2 (Homo sapiens, UniProt O00321 1-342); settings: protein: recombinant; tags: N-terminal GST; dsDNA, one strand shown
# T4 sequence: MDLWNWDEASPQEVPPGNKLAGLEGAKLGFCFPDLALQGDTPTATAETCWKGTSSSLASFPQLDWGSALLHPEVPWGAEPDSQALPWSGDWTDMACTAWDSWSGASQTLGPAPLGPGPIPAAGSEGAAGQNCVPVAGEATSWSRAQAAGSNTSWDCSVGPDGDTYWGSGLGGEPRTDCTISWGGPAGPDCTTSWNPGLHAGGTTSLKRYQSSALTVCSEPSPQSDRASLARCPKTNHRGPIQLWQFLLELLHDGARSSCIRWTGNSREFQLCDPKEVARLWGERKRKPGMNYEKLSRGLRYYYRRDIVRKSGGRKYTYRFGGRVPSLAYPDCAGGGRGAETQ
# Summary of the method: as §1
# [8] = target: T5, ELF3 (Homo sapiens, UniProt P78545 1-371); settings: protein: recombinant; tags: N-terminal GST; dsDNA, one strand shown
# T5 sequence: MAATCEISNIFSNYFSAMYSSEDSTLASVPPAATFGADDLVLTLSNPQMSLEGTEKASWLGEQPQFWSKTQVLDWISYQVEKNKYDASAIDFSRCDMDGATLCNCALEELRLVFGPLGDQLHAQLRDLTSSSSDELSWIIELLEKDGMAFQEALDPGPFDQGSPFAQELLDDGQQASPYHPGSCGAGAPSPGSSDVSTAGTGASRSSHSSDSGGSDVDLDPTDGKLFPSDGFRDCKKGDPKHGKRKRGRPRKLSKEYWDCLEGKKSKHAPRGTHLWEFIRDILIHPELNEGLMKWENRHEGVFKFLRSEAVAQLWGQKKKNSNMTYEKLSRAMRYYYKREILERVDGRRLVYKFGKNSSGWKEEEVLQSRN
# Summary of the method: as §1
# [9] = target: ETV1 (Homo sapiens, UniProt P50549 1-477); settings: protein: recombinant; tags: N-terminal GST; dsDNA, one strand shown
# ETV1, sequence (P50549 whole entry): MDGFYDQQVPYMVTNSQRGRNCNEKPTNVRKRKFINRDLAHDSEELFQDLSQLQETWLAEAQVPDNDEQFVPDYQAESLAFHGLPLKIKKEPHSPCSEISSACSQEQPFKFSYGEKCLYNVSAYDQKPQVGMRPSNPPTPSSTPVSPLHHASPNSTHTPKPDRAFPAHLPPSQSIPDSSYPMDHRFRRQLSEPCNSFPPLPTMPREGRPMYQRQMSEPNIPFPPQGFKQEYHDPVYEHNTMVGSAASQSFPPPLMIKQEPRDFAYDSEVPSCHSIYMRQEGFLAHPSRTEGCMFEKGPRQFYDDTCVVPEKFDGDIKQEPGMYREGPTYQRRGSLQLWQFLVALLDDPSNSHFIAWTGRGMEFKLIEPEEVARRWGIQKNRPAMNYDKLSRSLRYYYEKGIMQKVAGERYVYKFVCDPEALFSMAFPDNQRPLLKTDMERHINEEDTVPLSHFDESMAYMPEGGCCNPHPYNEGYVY
# Summary of the method: as §1
# [10] = target: T6, ERF (Homo sapiens, UniProt P50548 1-548); settings: protein: recombinant; tags: N-terminal GST; dsDNA, one strand shown
# T6 sequence: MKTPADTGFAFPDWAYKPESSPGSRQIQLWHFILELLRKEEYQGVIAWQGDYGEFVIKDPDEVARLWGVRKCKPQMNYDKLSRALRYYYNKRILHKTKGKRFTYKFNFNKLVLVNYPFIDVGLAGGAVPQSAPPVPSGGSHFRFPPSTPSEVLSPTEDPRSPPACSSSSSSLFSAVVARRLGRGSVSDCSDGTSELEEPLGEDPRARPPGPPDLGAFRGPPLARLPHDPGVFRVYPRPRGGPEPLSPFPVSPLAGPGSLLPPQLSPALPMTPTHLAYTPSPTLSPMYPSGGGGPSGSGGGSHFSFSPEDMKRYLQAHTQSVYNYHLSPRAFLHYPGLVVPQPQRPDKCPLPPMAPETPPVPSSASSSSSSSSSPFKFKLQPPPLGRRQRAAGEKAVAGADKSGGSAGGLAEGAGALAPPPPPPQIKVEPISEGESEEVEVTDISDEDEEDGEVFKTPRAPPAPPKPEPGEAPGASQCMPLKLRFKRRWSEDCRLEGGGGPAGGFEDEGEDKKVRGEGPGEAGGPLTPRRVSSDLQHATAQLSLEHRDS
# Summary of the method: as §1
# [11] = target: T7, ETV3L (Homo sapiens, UniProt Q6ZN32 1-361); settings: protein: recombinant; tags: N-terminal GST; dsDNA, one strand shown
# T7 sequence: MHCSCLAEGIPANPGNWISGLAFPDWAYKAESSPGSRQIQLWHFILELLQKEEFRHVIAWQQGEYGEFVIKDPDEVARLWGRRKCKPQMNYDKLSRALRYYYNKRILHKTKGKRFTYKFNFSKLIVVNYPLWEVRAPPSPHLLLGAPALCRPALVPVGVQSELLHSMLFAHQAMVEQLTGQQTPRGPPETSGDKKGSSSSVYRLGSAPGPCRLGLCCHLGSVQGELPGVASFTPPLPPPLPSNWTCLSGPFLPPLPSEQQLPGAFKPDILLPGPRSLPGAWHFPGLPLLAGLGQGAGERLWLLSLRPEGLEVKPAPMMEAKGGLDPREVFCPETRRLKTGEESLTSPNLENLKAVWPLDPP
# Summary of the method: as §1
# [12] = target: T8, ETS2 (Homo sapiens, UniProt P15036 1-469); settings: protein: recombinant; tags: N-terminal GST; dsDNA, one strand shown
# T8 sequence: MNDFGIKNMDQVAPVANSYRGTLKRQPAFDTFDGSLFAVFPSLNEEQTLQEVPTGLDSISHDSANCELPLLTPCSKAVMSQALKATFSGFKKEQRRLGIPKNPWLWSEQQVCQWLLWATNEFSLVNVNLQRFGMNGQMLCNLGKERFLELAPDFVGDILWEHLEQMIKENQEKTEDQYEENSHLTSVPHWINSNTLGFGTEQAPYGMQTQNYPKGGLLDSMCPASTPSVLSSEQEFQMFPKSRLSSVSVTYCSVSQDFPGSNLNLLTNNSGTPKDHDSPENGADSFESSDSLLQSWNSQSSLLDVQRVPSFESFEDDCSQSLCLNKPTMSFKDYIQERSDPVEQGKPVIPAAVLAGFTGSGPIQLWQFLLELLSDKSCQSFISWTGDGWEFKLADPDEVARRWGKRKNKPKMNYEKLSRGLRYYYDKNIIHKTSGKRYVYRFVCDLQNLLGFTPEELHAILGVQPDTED
# Summary of the method: as §1
# [13] = target: T9, SPDEF (Homo sapiens, UniProt O95238 1-335); settings: protein: recombinant; tags: N-terminal GST; dsDNA, one strand shown
# T9 sequence: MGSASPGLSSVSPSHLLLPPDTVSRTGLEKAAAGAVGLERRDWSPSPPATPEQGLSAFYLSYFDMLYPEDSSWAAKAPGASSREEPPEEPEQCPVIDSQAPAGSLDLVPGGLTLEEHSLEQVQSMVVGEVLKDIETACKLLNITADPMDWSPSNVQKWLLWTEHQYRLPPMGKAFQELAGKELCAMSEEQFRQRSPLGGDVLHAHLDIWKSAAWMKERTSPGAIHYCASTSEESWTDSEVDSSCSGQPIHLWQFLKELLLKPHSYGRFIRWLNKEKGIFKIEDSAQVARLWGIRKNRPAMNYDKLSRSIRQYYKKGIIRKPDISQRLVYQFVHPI
# Summary of the method: as §1
# [14] = target: T10, ETV7 (Homo sapiens, UniProt Q9Y603 1-341); settings: protein: recombinant; tags: N-terminal GST; dsDNA, one strand shown
# T10 sequence: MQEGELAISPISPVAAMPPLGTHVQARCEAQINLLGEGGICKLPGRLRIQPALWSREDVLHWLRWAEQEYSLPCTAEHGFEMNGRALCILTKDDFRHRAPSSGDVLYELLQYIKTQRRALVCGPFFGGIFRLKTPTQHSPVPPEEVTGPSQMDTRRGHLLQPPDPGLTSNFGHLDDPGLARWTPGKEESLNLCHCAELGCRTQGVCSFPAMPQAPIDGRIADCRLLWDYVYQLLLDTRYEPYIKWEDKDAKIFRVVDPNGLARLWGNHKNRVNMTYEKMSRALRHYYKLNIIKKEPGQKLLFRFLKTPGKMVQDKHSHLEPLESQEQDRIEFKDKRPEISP
# Summary of the method: as §1
# [15] = target: T11, ELF5 (Homo sapiens, UniProt Q9UKW6-2 1-255); settings: protein: recombinant; tags: N-terminal GST; dsDNA, one strand shown
# T11 sequence: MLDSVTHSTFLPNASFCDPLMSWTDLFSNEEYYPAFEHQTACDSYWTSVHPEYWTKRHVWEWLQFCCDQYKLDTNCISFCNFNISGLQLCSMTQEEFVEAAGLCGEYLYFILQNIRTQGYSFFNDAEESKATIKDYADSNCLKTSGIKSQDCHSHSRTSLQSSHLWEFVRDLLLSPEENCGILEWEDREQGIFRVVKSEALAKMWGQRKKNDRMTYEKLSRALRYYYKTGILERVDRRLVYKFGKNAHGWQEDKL
# Summary of the method: as §1
# [16] = target: T12, ETV3 (Homo sapiens, UniProt P41162-2 1-143); settings: protein: recombinant; tags: N-terminal GST; dsDNA, one strand shown
# T12 sequence: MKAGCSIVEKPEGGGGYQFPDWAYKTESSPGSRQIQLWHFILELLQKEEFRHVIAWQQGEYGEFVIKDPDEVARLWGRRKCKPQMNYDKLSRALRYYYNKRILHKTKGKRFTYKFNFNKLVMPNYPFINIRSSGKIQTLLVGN
# Summary of the method: as §1
# [17] = target: ETV6 (Homo sapiens, UniProt P41212 1-452); settings: protein: recombinant; tags: N-terminal GST; dsDNA, one strand shown
# ETV6, sequence (P41212 whole entry): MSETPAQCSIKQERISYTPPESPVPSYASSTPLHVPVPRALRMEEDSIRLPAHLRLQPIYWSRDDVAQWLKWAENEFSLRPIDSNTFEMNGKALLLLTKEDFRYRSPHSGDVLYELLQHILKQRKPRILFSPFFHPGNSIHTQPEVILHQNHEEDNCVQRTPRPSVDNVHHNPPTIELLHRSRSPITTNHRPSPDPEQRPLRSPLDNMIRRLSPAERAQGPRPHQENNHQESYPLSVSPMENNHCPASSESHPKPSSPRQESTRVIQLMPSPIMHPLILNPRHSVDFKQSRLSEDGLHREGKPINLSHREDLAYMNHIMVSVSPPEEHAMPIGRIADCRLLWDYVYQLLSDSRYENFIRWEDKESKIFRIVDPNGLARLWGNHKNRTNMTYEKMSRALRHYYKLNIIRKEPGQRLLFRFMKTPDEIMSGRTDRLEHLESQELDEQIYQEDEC
# Summary of the method: as §1
sequence,measurement,setting,value
GAACAC,binding signal,[1],"1.08 fold enrichment (6-mer frequency, TF over GST control)"
same,binding signal,[2],"1.08 fold enrichment (6-mer frequency, TF over GST control)"
same,binding signal,[3],"1.21 fold enrichment (6-mer frequency, TF over GST control)"
same,binding signal,[4],"1.18 fold enrichment (6-mer frequency, TF over GST control)"
same,binding signal,[5],"1.13 fold enrichment (6-mer frequency, TF over GST control)"
same,binding signal,[6],"1.17 fold enrichment (6-mer frequency, TF over GST control)"
same,binding signal,[7],"1.33 fold enrichment (6-mer frequency, TF over GST control)"
same,binding signal,[8],"1.13 fold enrichment (6-mer frequency, TF over GST control)"
same,binding signal,[9],"1.18 fold enrichment (6-mer frequency, TF over GST control)"
same,binding signal,[10],"1.11 fold enrichment (6-mer frequency, TF over GST control)"
same,binding signal,[11],"1.18 fold enrichment (6-mer frequency, TF over GST control)"
same,binding signal,[12],"1.12 fold enrichment (6-mer frequency, TF over GST control)"
same,binding signal,[13],"1.26 fold enrichment (6-mer frequency, TF over GST control)"
same,binding signal,[14],"1.15 fold enrichment (6-mer frequency, TF over GST control)"
same,binding signal,[15],"1.17 fold enrichment (6-mer frequency, TF over GST control)"
same,binding signal,[16],"1.14 fold enrichment (6-mer frequency, TF over GST control)"
same,binding signal,[17],"1.13 fold enrichment (6-mer frequency, TF over GST control)"
